Several values for one entry are separate records, joined by “and”; a condition that tells them apart may be missing. Equal entries are not always repeated. This is part of a sample that, as a whole, favours compounds with a hit. Of some 83,000 tested, about 20% had one in any assay.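 Cells were grown in 96-well plates and exposed to the test compound at a single concentration for 48 hours; results are reported as percent growth, with values below 10 considered active.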 Unmarked numbers belong to inactive results. Activity calls are given as the source filed them.
Test system: MDA-MB-468 breast
Test: NCI-60 one-dose screen, 48 h (100 = growth as untreated, 0 = no growth, -100 = all killed)
Settings: 10 µM unless noted

SMILES | growth
Cc1ccc(/C=C(\C#N)n2nnc3cc(F)c(F)cc32)cc1 | 17.3%
CC(C)=NOC(C)C(=O)O (stereo not given) | 106%
COc1ccc(NC(=O)CSc2nc3ccccc3c(=O)n2CCc2ccccc2)cc1 | 87.7%
Cc1ccc(Nc2nc(SC(C)C)nc(-c3ccccc3)c2C#N)cc1 | 96.7%
O=C(c1nc2ccccc2[nH]1)C1C(c2ccc(Br)cc2)C2CC3CCCC[C@H]3N2[C@@]12C(=O)Nc1cc(Cl)ccc12 (stereo not given in full) | 12.5%
Nc1c(C(=O)Nc2cccc3ccccc23)sc2nc3c(cc12)COCC3 | 38.6%
COc1ccc(O)c(-c2cc(-c3ccccc3)c(C#N)c(=O)[nH]2)c1 | 92.8%
O=C(CSc1nnc(-c2cccs2)n1-c1ccccc1)Nc1ccccc1 | 49.1%
O=c1nc(-c2ccccc2)c2cc(-c3ccc(N4CCCC4)nc3)ccc2[nH]1 | 48.4%
Nc1ccc(-c2nc3ccc4[nH]ncc4c3c3c2CCCC3)cc1F | 7.24% (active)
CCn1cc(C(=O)NN=C2CCCC2)c(=O)c2ccc(C)nc21 | 91.8%
Cc1ccc(C)c(-c2csc(Nc3ccc(C)c(C)c3)n2)c1 | 14.5%
C=CC(=O)NC(=O)Nc1ccccc1Cl | 30.4%
COc1ccc(Sc2[nH]c(C(C)=O)c3ccccc23)cc1 | -6.04% (active)
N#C/C(=C1C=C/C(=N/O)C(Cl)=C/1)c1ccc(Cl)cc1 | -8.37% (active)
COC1OCC(O)C(O)C1O (stereo not given) | 100%
OC(c1ccccn1)C(O)c1ccccn1 (stereo not given) | 113%
O=C(NC(Cc1ccccc1)C(=O)CCl)OCc1ccccc1 (stereo not given) | 79.8%
COc1ccc(Oc2c(I)cc(CC(NC(C)=O)C(=O)O)cc2I)cc1 (stereo not given) | 75.8%
CN1CCN(C(=O)c2c3c(n4ccccc24)C(=O)c2ncccc2C3=O)CC1 | 88.4%

SMILES | growth
Cc1c(Cl)cccc1NC(=O)c1sc2nc3c(cc2c1N)CCCC3 | 15.1%
CC[C@]12C=CCN3CC[C@@]4(c5ccc(OC)cc5N(C)[C@H]4[C@@](O)(C(=O)OC)[C@@H]1OC(=O)CCC(=O)O[C@H]1CC[C@H]4[C@@H]5CC[C@H]6CC(=O)CC[C@]6(C)[C@H]5CC[C@]14C)[C@@H]32 | 24.8%
Cc1ccc(Nc2nccc(N(C)c3ccc4c(C)n(C)nc4c3)n2)cc1S(N)(=O)=O | 34.1%
O=c1c(-c2nc3ccccc3[nH]2)cc2ccccc2n1Cc1cn(Cc2ccc(N3CCOCC3)cc2)nn1 | 64.3%
CCCN(CCSSCCNc1nc(N(C)O)nc(N(C)O)n1)c1nc(N(C)O)nc(N(C)O)n1 | 15.8%
CCN(CC)CCOC(=O)c1cccnc1 | 94.9%
Oc1ccc(N=Nc2nccs2)c(O)c1 | 48.5%
CCCCCCCCCCCC[n+]1ccc2ccccc2c1 | -30% (active)
N#C/C(=C\C=C\c1ccc(-c2cc(Cl)ccc2Cl)o1)c1nc2ccccc2s1 | 109%
C=C1C(=O)O[C@H]2[C@H]1CC/C(Cn1cc(CNCCc3c[nH]c4ccc(Cl)cc34)nn1)=C\CC[C@@]1(C)O[C@@H]21 | 19.6%
N#Cc1c(N)sc(=S)c2c1CCCC2 | 110%
COc1ccc2c3ccnc(C(F)(F)F)c3n(CCCCN)c2c1 | 33.7%
N#Cc1cnn(C(=O)c2nn(-c3ccc(Cl)cc3)cc2O)c1N | 32.1%
O=C(C(=O)N1CCCC1)c1cn(CCCn2cc(C(=O)C(=O)N3CCCC3)c3cc(Br)ccc32)c2ccc(Br)cc12 | 70.4%
COc1cc(C(=O)c2c(-c3ccccc3)oc3c(OC)cccc23)cc(OC)c1OC | 18.4%
Cc1ccc(NC(=O)c2cc(NCc3cc(O)ccc3O)ccc2O)cc1 | 86.6%
CC1(C)OC(=O)C(=Cc2ccc(C#N)cc2)C(=O)O1 | 91.7% and 96.1%
O=c1nc(-c2ccccc2)c2cc(-c3ccc(N4CCOCC4)cc3)ccc2[nH]1 | 77.4%
Cc1ccc(Nc2ncnc3c2sc2ncccc23)cc1 | 93%
COC(=O)c1c(C)c2n(c1C)C(=O)C(c1ccccc1)=C2 | 39.1%

Reference: PubChem BioAssay (NCI)
